Holding throughout (details): mRNA level, 48 h; actives raise or lower the signal
Read-out in experiment [1]: cysteine-aspartic acid protease (CASP8), CASP8 (gene 841)
Nature of the experiment: LTEA_HepaRG_CASP8: Life Technologies and Expression Analysis (LTEA) Assay for cysteine-aspartic acid protease (CASP8) using HepaRG (AID 2283480). In short, it runs like this:
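HepaRG, 48 h exposure, duplicate wells; 8 conc, half-log from 100 uM, 0.5% DMSO. Serum-free induction medium. CASP8 mRNA by TaqMan qRT-PCR, norm. ACTB/GAPDH/POLR2A; gain/loss fitted vs DMSO.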

Read-out in experiment [2]: Cytochrome P450 (CYP2B6), CYP2B6 (gene 1555)
Nature of the experiment: LTEA_HepaRG_CYP2B6: Life Technologies and Expression Analysis (LTEA) Assay for Cytochrome P450 (CYP2B6) using HepaRG (AID 2283481). In short, it runs like this: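 Read-out is CYP2B6 mRNA by TaqMan qRT-PCR, normalized to three housekeeping genes and fitted bidirectionally against 0.5% DMSO baseline. Human HepaRG cells received test chemicals for 48 h, top concentration 100 uM, half-log dilutions.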

Read-out in experiment [3]: Cytochrome P450 2C19 (Homo sapiens) (UniProt P33261)
Nature of the experiment: LTEA_HepaRG_CYP2C19: Life Technologies and Expression Analysis (LTEA) Assay for CYP2C19 using HepaRG (AID 2283482). Put shortly:
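HepaRG, 48 h chemical exposure, 8-pt half-log series from 100 uM in 0.5% DMSO, duplicates. Readout: CYP2C19 mRNA by TaqMan qRT-PCR, housekeeping-normalized. Bidirectional fit vs DMSO baseline; phenobarbital 1mM as induction control.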

Read-out in another experiment: CYP2C8 (gene 1558)
Nature of the experiment: LTEA_HepaRG_CYP2C8: Life Technologies and Expression Analysis (LTEA) Assay for CYP2C8 using HepaRG (AID 2283483). In short, it runs like this:
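CYP2C8 mRNA induction or loss, by qRT-PCR normalized to ACTB/GAPDH/POLR2A, is read in HepaRG cells after 48 h treatment. Concentrations run from 100 uM down in half-log dilutions, with 0.5% DMSO as vehicle and baseline.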

Read-out in the next experiment: CYP2C9 (gene 1559)
Put plainly: LTEA_HepaRG_CYP2C9: Life Technologies and Expression Analysis (LTEA) Assay for CYP2C9 using HepaRG (AID 2283484). Put shortly: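 Cells plated 48 h, switched to serum-free induction medium, then treated in duplicate for 48 h at eight concentrations (max 100 uM, 0.5% DMSO). RNA then analysed by qRT-PCR for CYP2C9; curves fitted in both directions relative to DMSO.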

Read-out in another experiment: CYP2E1 (gene 1571)
Nature of the experiment: LTEA_HepaRG_CYP2E1: Life Technologies and Expression Analysis (LTEA) Assay for CYP2E1 using HepaRG (AID 2283485). Put shortly:
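Differentiated HepaRG cells were treated in duplicate for 48 h with chemicals in 0.5% DMSO, from 100 uM downward in half-log dilutions. RNA was then analysed by qRT-PCR for CYP2E1 induction or loss.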

Read-out in a further experiment: CYP4A11 (gene 1579)
Nature of the experiment: LTEA_HepaRG_CYP4A11: Life Technologies and Expression Analysis (LTEA) Assay for CYP4A11 using HepaRG (AID 2283486). Put shortly:
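CYP4A11 transcript levels were quantified by TaqMan qRT-PCR after HepaRG human liver cells were treated for 48 hours with test chemicals (top 100 uM, half-log dilutions, 0.5% DMSO). Gain or loss of signal was fitted relative to DMSO.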

Read-out in experiment [4]: Cytochrome P450 3A4 (Homo sapiens) (UniProt P08684)
Put plainly: LTEA_HepaRG_CYP3A4: Life Technologies and Expression Analysis (LTEA) Assay for CYP3A4 using HepaRG (AID 2283487). Put shortly:
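CYP3A4 transcript measured by TaqMan qRT-PCR and normalized to three housekeeping genes after 48 h chemical exposure of human HepaRG cells. Top concentration 100 uM, half-log steps, 0.5% DMSO vehicle; gain or loss fitted against DMSO baseline.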

Read-out in experiment [5]: DNA damage-inducible transcript 3 (DDIT3), DDIT3 (gene 1649)
Put plainly: LTEA_HepaRG_DDIT3: Life Technologies and Expression Analysis (LTEA) Assay for DNA damage-inducible transcript 3 (DDIT3) using HepaRG (AID 2283488). Put shortly:
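Changes in DDIT3 transcript, in either direction relative to 0.5% DMSO vehicle, were quantified by TaqMan qRT-PCR after 48 h chemical exposure of HepaRG cells at 8 concentrations, maximum 100 uM.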

Read-out in experiment [6]: Pro-epidermal growth factor (Homo sapiens) (UniProt P01133)
Put plainly: LTEA_HepaRG_EGF: Life Technologies and Expression Analysis (LTEA) Assay for Epidermal growth factor (EGF) using HepaRG (AID 2283489). Put shortly: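 qRT-PCR readout of EGF transcript after 48 h chemical exposure of HepaRG cells; eight concentrations from 100 uM down in half-log steps, duplicate wells, 0.5% DMSO vehicle. Bidirectional curve fitting against DMSO baseline.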

Our source for the outcome and AC50 values is PubChem BioAssay (EPA / NIEHS).

As a reminder, the AC50 is the concentration at which the activity in the assay is half-maximal.

The source made the active and inactive calls. The calls were made as follows: active = hit-call score of the fitted dose curve at least 0.9, where 1 is the maximum; inactive = score below 0.9.

Chain of Cytochrome P450 2C19 (Homo sapiens) (P33261 whole entry, looked up): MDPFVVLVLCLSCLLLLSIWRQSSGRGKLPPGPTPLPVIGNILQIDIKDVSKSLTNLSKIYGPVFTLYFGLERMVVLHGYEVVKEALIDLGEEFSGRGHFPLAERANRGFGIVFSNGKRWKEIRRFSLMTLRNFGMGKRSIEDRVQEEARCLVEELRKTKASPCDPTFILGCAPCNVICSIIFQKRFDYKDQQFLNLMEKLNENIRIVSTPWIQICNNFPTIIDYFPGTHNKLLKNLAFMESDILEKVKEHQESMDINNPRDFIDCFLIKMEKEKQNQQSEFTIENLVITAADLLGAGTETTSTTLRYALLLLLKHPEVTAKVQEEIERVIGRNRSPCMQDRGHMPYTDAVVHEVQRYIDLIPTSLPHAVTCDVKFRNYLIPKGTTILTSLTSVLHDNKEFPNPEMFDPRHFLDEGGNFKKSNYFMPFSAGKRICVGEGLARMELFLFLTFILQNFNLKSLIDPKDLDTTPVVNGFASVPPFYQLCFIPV
Chain of Cytochrome P450 3A4 (Homo sapiens) (P08684 whole entry, looked up): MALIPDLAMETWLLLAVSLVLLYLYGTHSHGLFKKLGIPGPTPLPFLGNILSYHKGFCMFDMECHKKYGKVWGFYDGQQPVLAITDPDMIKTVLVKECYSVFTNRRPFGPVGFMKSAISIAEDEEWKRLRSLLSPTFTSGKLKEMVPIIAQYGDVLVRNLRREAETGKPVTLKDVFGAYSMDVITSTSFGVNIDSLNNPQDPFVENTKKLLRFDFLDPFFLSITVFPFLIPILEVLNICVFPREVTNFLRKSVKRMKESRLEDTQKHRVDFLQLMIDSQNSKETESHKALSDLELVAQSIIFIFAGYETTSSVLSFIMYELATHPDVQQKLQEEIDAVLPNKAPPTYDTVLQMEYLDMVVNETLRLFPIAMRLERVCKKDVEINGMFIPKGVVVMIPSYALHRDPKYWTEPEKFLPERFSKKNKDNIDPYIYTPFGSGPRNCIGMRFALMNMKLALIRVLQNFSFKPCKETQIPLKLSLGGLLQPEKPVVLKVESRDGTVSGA

On to `CCNC(=O)NC(=O)C(C#N)=NOC`, for which the molecule was classed as inactive (in experiment [1]; in experiment [3]; in the experiment with CYP2C8 (gene 1558); in the experiment with CYP2C9 (gene 1559); with CYP4A11 (gene 1579); in [4]). In addition, the half-maximal activity concentration (AC50) in experiment [2] was 3.37 µM (active); in the experiment with CYP2E1 (gene 1571), 50 µM (active); in [5], 11.6 µM (active).

In the case of `COC(=O)NC(=S)Nc1ccccc1NC(=S)NC(=O)OC`, the result (in experiment [1]; with CYP2C8 (gene 1558); with CYP2C9 (gene 1559); in the experiment with CYP4A11 (gene 1579); in [5]; in [6]) was inactive. The half-maximal activity concentration (AC50) in experiment [2] was 9.55 µM (active); in experiment [3], 13.7 µM (active); with CYP2E1 (gene 1571), 26.8 µM (active); in [4], 6.29 µM (active).

As to `OC(c1ccc(Cl)cc1)(c1ccc(Cl)cc1)C(Cl)(Cl)Cl`, the AC50 in [1] is 50 µM (active); in [2], 11.8 µM (active); in experiment [3], 85.2 µM (active); in the experiment with CYP2C8 (gene 1558), 80.6 µM (active); with CYP2C9 (gene 1559) it was 81.6 µM (active); with CYP2E1 (gene 1571), 50 µM (active). Moreover, the AC50 is 65.4 µM (active) with CYP4A11 (gene 1579), 87.6 µM (active) in experiment [4] and 77.2 µM (active) in [5]. Further, the result in experiment [6] was inactive.

Take `CSC(=O)c1c(C(F)F)nc(C(F)(F)F)c(C(=O)SC)c1CC(C)C`: the call in experiment [1], in experiment [5] and in experiment [6] was inactive. Besides, the half-maximal activity concentration (AC50) is 11.8 µM (active) in [2]; 12.2 µM (active) in experiment [3]; 11.5 µM (active) with CYP2C8 (gene 1558); 87 µM (active) with CYP2C9 (gene 1559); 53.7 µM (active) with CYP2E1 (gene 1571); 87.3 µM (active) with CYP4A11 (gene 1579). The AC50 in experiment [4] is 2.51 µM (active).

In the case of `CNC(=O)Oc1cccc2ccccc12`, the result (in experiment [1]; in [3]; with CYP2C8 (gene 1558); with CYP2C9 (gene 1559); with CYP2E1 (gene 1571); in the experiment with CYP4A11 (gene 1579)) was inactive. For the same molecule, the molecule was called inactive in experiment [4], in experiment [5] and in experiment [6]. Besides, the AC50 in [2] was 25.6 µM (active).

`CCC(C)n1c(=O)[nH]c(C)c(Br)c1=O` (stereo not drawn): the molecule was called inactive (in [1]; in experiment [3]; with CYP2C9 (gene 1559); in [4]; in experiment [6]). The AC50 in experiment [2] is 1.19 µM (active); with CYP2C8 (gene 1558), 50 µM (active); with CYP2E1 (gene 1571), 20.6 µM (active); in the experiment with CYP4A11 (gene 1579), 13.5 µM (active).

Regarding `Nc1c(Cl)c(F)nc(OCC(=O)O)c1Cl`, the molecule was classed as inactive (in experiment [1]; in experiment [2]; in experiment [3]; with CYP2C8 (gene 1558); with CYP2C9 (gene 1559); with CYP2E1 (gene 1571)). Further, the call (in the experiment with CYP4A11 (gene 1579); in [5]; in [6]) was inactive.

Consider `Clc1nc(Cl)nc(Nc2ccccc2Cl)n1`, for which the molecule was classed as inactive (in [1]; with CYP2C8 (gene 1558); with CYP2C9 (gene 1559); with CYP4A11 (gene 1579); in experiment [5]; in experiment [6]). Also, the AC50 is 34.8 µM (active) in experiment [2], 10.3 µM (active) in experiment [3] and 16.7 µM (active) in the experiment with CYP2E1 (gene 1571).

For the molecule `CCCC(=NOCC)C1=C(O)CC(CC(C)SCC)CC1=O` (stereo not drawn), the molecule was classed as inactive (in experiment [1]; in the experiment with CYP2C8 (gene 1558); with CYP2C9 (gene 1559); in the experiment with CYP4A11 (gene 1579); in experiment [5]; in experiment [6]). The half-maximal activity concentration (AC50) was 46.2 µM (active) in experiment [2], 29.6 µM (active) in experiment [3], 50.2 µM (active) with CYP2E1 (gene 1571) and 28.4 µM (active) in experiment [4].

In the case of `COP(=O)(OC)O/C(C)=C/C(=O)N(C)C`, the call (in experiment [1]; in [2]; in [3]; with CYP2C8 (gene 1558); in the experiment with CYP2C9 (gene 1559); with CYP2E1 (gene 1571)) was inactive. The molecule was called inactive (in the experiment with CYP4A11 (gene 1579); in experiment [4]; in experiment [5]; in [6]).

`CCCCOCN(C(=O)CCl)c1c(CC)cccc1CC`: the call (in experiment [1]; with CYP2C8 (gene 1558); with CYP2C9 (gene 1559); in the experiment with CYP2E1 (gene 1571); in experiment [5]; in experiment [6]) was inactive. Also, the concentration at half-maximal activity (AC50) in [2] was 40 µM (active); in experiment [3], 50 µM (active); with CYP4A11 (gene 1579), 50 µM (active); in experiment [4], 27.7 µM (active).

`CCOc1nc(C(Cl)(Cl)Cl)ns1`: the concentration at half-maximal activity (AC50) in experiment [1] is 1.08 µM (active); in experiment [2] it was 1.28 µM (active); in experiment [3] it was 14.9 µM (active); with CYP2C8 (gene 1558), 1.14 µM (active); with CYP4A11 (gene 1579), 1.12 µM (active); in experiment [5], 1.61 µM (active). For the same molecule, the molecule was called inactive with CYP2C9 (gene 1559) and with CYP2E1 (gene 1571).

As to `COC(=O)c1c(C(F)F)nc(C(F)(F)F)c(C2=NCCS2)c1CC(C)C`, the molecule was classed as inactive (in experiment [1]; in the experiment with CYP2C9 (gene 1559); in the experiment with CYP4A11 (gene 1579); in experiment [5]; in [6]). Further, the half-maximal activity concentration (AC50) is 19.7 µM (active) in [2]; 50 µM (active) in experiment [3]; 50 µM (active) with CYP2C8 (gene 1558); 10.3 µM (active) with CYP2E1 (gene 1571); 4.46 µM (active) in experiment [4].

Regarding `C=C(C)CN(CC)c1c([N+](=O)[O-])cc(C(F)(F)F)cc1[N+](=O)[O-]`, the call (in [1]; in the experiment with CYP2C8 (gene 1558); in the experiment with CYP2C9 (gene 1559); with CYP4A11 (gene 1579); in experiment [5]; in [6]) was inactive. The AC50 in experiment [2] is 23.6 µM (active); in [3], 50 µM (active); with CYP2E1 (gene 1571), 87.9 µM (active); in experiment [4], 50 µM (active).

Take `CC(C)N1C(=O)c2ccccc2NS1(=O)=O`: the outcome (in [1]; in [3]; with CYP2C8 (gene 1558); with CYP2C9 (gene 1559); with CYP2E1 (gene 1571); with CYP4A11 (gene 1579)) was inactive. The molecule was called inactive in experiment [4], in [5] and in [6]. Also, the concentration at half-maximal activity (AC50) in experiment [2] is 50 µM (active).

As for `CCCCC(C#N)(Cn1cncn1)c1ccc(Cl)cc1` (stereo not drawn), the molecule was classed as inactive (in [1]; in the experiment with CYP2C9 (gene 1559); in experiment [6]). Besides, the AC50 in [2] is 3.06 µM (active); in experiment [3], 5.75 µM (active); with CYP2C8 (gene 1558), 12.1 µM (active); with CYP2E1 (gene 1571), 50 µM (active); with CYP4A11 (gene 1579) it was 41.5 µM (active); in experiment [4], 4.85 µM (active). For the same molecule, the AC50 in [5] is 67.8 µM (active).

For the molecule `COc1ccc(-c2ccccc2)cc1NNC(=O)OC(C)C`, the molecule was classed as inactive (in experiment [1]; in experiment [2]; in experiment [3]; with CYP2C8 (gene 1558); with CYP2C9 (gene 1559); with CYP2E1 (gene 1571)). In addition, the outcome (in the experiment with CYP4A11 (gene 1579); in experiment [5]; in experiment [6]) was inactive.
